# Screens as filed in PubChem.
# GalR3 antagonist: blocks the human galanin receptor 3; O60755; HEK293 GalR3-CNG cAMP membrane potential fluorescence; galR3 body fused to GalR1 C-terminus; inhibition, % at 3 µM; hit rate 0.44% among 360,000;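 active = inhibition above the screen-wide average plus 3 SD, cut at about 13% in these data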;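 note: forskolin and galanin both at EC90 stimulate the cells; cAMP rise reported by CNG channel membrane potential dye signal; 0% = forskolin plus galanin with DMSO and 100% = forskolin alone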
# Target sequence (O60755 1-299 limits assumed): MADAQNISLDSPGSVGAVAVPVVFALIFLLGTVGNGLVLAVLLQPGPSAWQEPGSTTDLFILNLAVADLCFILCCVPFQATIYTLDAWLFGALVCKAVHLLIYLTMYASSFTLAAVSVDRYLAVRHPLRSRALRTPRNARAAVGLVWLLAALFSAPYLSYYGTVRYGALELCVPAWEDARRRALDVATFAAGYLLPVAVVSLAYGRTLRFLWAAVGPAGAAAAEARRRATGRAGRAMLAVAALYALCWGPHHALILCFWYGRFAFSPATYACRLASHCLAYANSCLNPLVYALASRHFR
# Jurkat NFkB inh: lowers PMA/ionomycin-induced NF-kB signal in Jurkat cells; PMA/ionomycin-induced NF-kB luciferase reporter, luminescence; AID 435003; hit rate 0.53% among 330,000; inhibition, % at 4 µM; in the data active = inhibition above about 50%
# 697 NFkB inh: lowers PMA/ionomycin-induced NF-kB signal in 697 B cells; 697 B-cell NF-kB luciferase reporter, 16 h; AID 435022; hit rate 0.33% among 330,000; inhibition, % at 4 µM; in the data active = inhibition above about 35%
# Gli-Sufu antag: Gli-Sufu pathway antagonism; inhibition, % at 5 µM; AID 588413; hit rate 0.74% among 340,000; Sufu-KO-LIGHT fibroblasts, Gli luciferase reporter luminescence;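 active = inhibition above about 55%, limit read from the data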;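 note: 0% = DMSO-treated cells and 100% = wells with medium but no cells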
# NR2F2 inh: inhibitors of human COUP-TFII (NR2F2). HEK293T NGFI-A luciferase reporter, luminescence. inhibition, % at 8.6 µM. hit rate 0.7% among 370,000;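 active = inhibition above a per-plate cutoff, mean inhibition of test wells between control levels plus 3 SD, cut at about 38% in these data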;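 note: cells cotransfected with COUP-TFII expression vector driving the NGFI-A reporter; 0% = median of COUP-TF2 test wells and 100% = reporter-only cells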
# Gli antag conf: Gli-SUFU antagonism confirmation, single concentration; AID 602428; hit rate 40% among 2,500; shares compounds with Gli-Sufu antag; Sufu-KO-LIGHT cells, Gli luciferase reporter, luminescence; inhibition, % at 5 µM;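 active = mean inhibition at 5 µM reaching about 45%, limit read from the data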;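 note: plate controls were DMSO-treated cells for no effect and wells lacking cells for full effect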
# Gli cytotox: counter-screen for Gli-SUFU antagonists: cytotoxicity; shares compounds with Gli-Sufu antag; Sufu-KO-LIGHT cells cytotoxicity, ATP luminescence; cytotoxicity, % at 5 µM; hit rate 32% among 2,500; AID 651994;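 active = mean cytotoxicity at 5 µM above about 25%, limit read from the data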;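 note: cells exposed to compound overnight for roughly 16 to 18 hours; plate controls were DMSO wells with cells for no effect and medium without cells for full effect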
# Wnt3a counter: counter-screen for Gli-SUFU antagonists: Wnt3a reporter inhibition; shares compounds with Gli-Sufu antag; Wnt-LIGHT cells, Wnt3a-driven luciferase reporter, luminescence; inhibition, % at 6.25 µM; hit rate 20% among 2,500;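 active = mean inhibition above about 25%, limit read from the data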
# GalR3 conf: confirmation of human galanin receptor 3 antagonists. shares compounds with GalR3 antagonist. HEK293 GalR3 CNG cAMP biosensor, membrane potential fluorescence; galR3 fused to GalR1 carboxy tail; challenged with forskolin and galanin at EC90. inhibition, % at 3 µM. hit rate 59% among 1,600. AID 652245;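 active = inhibition above the primary screen's cutoff, the mean inhibition of all screened compounds plus 3 SD, cut at about 13% in these data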;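 note: 0% = forskolin plus galanin and 100% = forskolin alone with DMSO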
# CNG parental: parental cell agonism counter-screen for GalR3 antagonists; HEK293-CNG parental cells, cAMP membrane potential fluorescence; normalised: DMSO wells 0%, forskolin wells 100%; shares compounds with GalR3 antagonist; hit rate 10% among 1,600; activation, % at 3 µM; AID 652268; in the data active = activation above about 1.3%
# VP16 Luc counter: inhibits VP16 reporter, flagging COUP-TFII antagonist hits | shares compounds with NR2F2 inh | inhibition, % at 8.5 µM | HEK293 Gal4-VP16 luciferase reporter, luminescence | hit rate 25% among 2,500; in the data active = inhibition above about 13%
# NR2F2 inh conf: confirmation of human COUP-TFII (NR2F2) inhibitors; hit rate 45% among 2,500; HEK293 NGFI-A luciferase reporter, luminescence; AID 687008; shares compounds with NR2F2 inh; inhibition, % at 8.5 µM;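 active = mean inhibition over three repeats above a set limit taken from the earlier primary screen, cut at about 38% in these data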;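 note: 100% = cells given the luciferase reporter alone without the COUP-TF2 vector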
# An asterisk follows results filed as active; . = not tested or not shown. A selection: hits, their analogues and other compounds. The true share with any hit is near 2%.
SMILES,GalR3 antagonist,Jurkat NFkB inh,697 NFkB inh,Gli-Sufu antag,NR2F2 inh,Gli antag conf,Gli cytotox,Wnt3a counter,VP16 Luc counter,NR2F2 inh conf,others
CCNc1nc(CN2CCCCC2)nc2scc(-c3ccccc3)c12,18.9*,28.5,-68.7,69.2*,32.4,56.1*,17.7,-31.8,.,.,GalR3 conf=22.2*;CNG parental=5.7*
OCC1CCCN(c2nc(CN3CCCCC3)nc3scc(-c4ccccc4)c23)C1 (stereo not given),-12.1,-1.4,-40.1,27.6,2.5,.,.,.,.,.,
COc1ccc(-c2nc(CN3CCN(c4ncnc5ccccc45)CC3)c(C)o2)c(OC)c1,-7.1,8.0,-27.7,59.7*,52.1*,35.0,8.9,-3.2,-2.7,39.6*,
Cc1nc2ccccn2c1C(=O)NNS(=O)(=O)c1ccc(C(C)(C)C)cc1,-10.0,7.5,-21.5,50.7,45.9*,47.8*,27.3*,6.2,2.9,33.5,
COC(=O)N1CCCC1c1cccc2[nH]cc(C)c12 (stereo not given),.,.,.,.,11.7,.,.,.,.,.,
O=C(c1cccc(S(=O)(=O)N2CCN(c3ccc(F)cc3)CC2)c1)N1CCCC(C(F)(F)F)C1 (stereo not given),99.0*,34.4,-8.3,56.6*,63.0*,62.3*,34.1*,6.7,-3.7,44.5*,GalR3 conf=94.7*;CNG parental=-0.8
O=C(Nc1ccc(C(O)(C(F)(F)F)C(F)(F)F)cc1)c1ccc(Cl)cc1,.,.,.,.,-36.5,.,.,.,.,.,
Clc1ccc(C[n+]2cc(-c3ccccc3)n3c2CCCCC3)c(Cl)c1,-5.3,19.7,2.8,85.6*,42.2*,87.1*,44.1*,24.8,11.1,21.6,
O[C@H](COc1ccc(C(F)(F)F)cc1)CN1CCC(C(O)(c2ccccc2)c2ccccc2)CC1,.,.,.,.,-8.2,.,.,.,.,.,
CC(NC(=O)c1cc(COc2ccc3ncccc3c2)on1)c1ccc(F)cc1 (stereo not given),29.0*,35.5,-32.0,57.8*,69.1*,63.7*,42.9*,15.5,-0.3,57.9*,GalR3 conf=86.4*;CNG parental=0.6
O=C1CCC[C@H]2C[C@H](NCc3ccco3)CC[C@]23CCCN13,.,.,.,.,-12.8,.,.,.,.,.,
COc1ccc(-c2cn(-c3ccc(OC)cc3)c3[n+]2-c2ccccc2CC3)cc1,0.0,40.2,27.2,88.4*,62.4*,90.9*,46.5*,25.9*,12.0,55.2*,
O=C(Nc1cccc(S(=O)(=O)N2CCCCC2)c1)c1ccc(Cl)nc1,-5.7,1.7,-9.9,4.7,29.0,.,.,.,.,.,
COC(=O)[C@]12C[C@H](CC(=O)NCc3cccc(C(F)(F)F)c3)C(=O)N(Cc3ccco3)C1=C[C@H](C(C)(C)C)O[C@@H]2C,.,.,.,.,-16.4,.,.,.,.,.,
CCOc1ccc(N/C(SCc2cccc([N+](=O)[O-])c2)=C(/C#N)C(N)=O)cc1,1.4,13.1,18.9,3.7,21.2,.,.,.,.,.,
COc1ccc(C(=O)N[C@H](C(=O)Nc2nc3ccccc3[nH]2)C(C)C)cc1,-2.7,28.4,-185.5,32.2,-44.2,.,.,.,.,.,
Cc1sc2ncnc(NCc3cccs3)c2c1C,54.7*,42.1,-25.2,57.5*,34.5,50.2*,25.6*,6.2,.,.,GalR3 conf=58.0*;CNG parental=0.0
Cc1cc(C)nc(/N=C(\N)Nc2ccc(-c3ccccc3)cc2)n1,-6.8,40.0,-37.8,67.4*,56.2*,37.3,18.1,-94.9,4.2,35.1,
Cc1ccc(S(=O)(=O)N2CCN(c3ncnc4sccc34)CC2)cc1,-4.4,29.7,-42.6,63.3*,50.0*,57.9*,33.7*,22.1,5.9,37.2,
